Screening data (PubChem)
Compounds with a hit are over-represented: about 3.5% of the library has one in this group of screens.
FBW7 act: FBW7 E3 ligase activators, primary screen, biochemical, AlphaScreen, human; F-box/WD repeat-containing protein 7 (Homo sapiens), Q969H0; AlphaScreen FBW7–phospho-cyclin E peptide binding, activator screen; normalized activity (activation), % at 26.1 µM; actives 0.13% (n = 650,000); AID 1259310, 2017; in the data active means normalized activity above about 1.9%;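 further: purified mutant Fbw7 with reduced substrate affinity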
GPR151 activ: activators of human GPR151, primary screen, cell-based, PathHunter beta-arrestin, luminescence; activation, % at 11.2 µM; G-protein coupled receptor 151 (Homo sapiens), Q8TDV0; AID 1508602, 2020; PathHunter beta-arrestin GPR151 cells; actives 1% (n = 650,000); in the data active means activation above about 4.9%
Target sequence (Q8TDV0 whole entry, looked up): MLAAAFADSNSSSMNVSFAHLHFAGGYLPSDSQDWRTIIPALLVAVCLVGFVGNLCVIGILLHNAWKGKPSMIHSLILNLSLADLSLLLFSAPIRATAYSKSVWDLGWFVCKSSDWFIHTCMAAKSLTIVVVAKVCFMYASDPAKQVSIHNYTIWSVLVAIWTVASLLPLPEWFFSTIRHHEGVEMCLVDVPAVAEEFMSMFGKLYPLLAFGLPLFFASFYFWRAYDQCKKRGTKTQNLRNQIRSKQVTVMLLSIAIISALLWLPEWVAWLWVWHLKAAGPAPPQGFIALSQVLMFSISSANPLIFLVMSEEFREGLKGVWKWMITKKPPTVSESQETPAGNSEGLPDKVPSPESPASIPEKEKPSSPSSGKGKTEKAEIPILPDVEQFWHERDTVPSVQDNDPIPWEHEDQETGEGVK
MITF inh: MITF inhibitors, primary screen, biochemical, AlphaScreen, human | Microphthalmia-associated transcription factor (Homo sapiens), O75030 | AlphaScreen MITF homodimerization, bead proximity signal | inhibition, % at 2.6 µM | actives 0.91% (n = 650,000) | AID 1259374, 2018; in the data active means inhibition above about 50%
TEAD-YAP inh: TEAD-YAP interaction inhibition, primary screen, TEAD-YAP interaction inhibitor project, luminescence, HEK-TIYL cells. TEAD-Gal4/YAP UAS-luciferase luminescence. inhibition, % at 9.12 µM. actives 1.4% (n = 640,000). AID 1259422, 2018; in the data active means inhibition above about 32%
GPR151 conf act: GPR151 activators, triplicate retest, confirmation, cell-based, PathHunter beta-arrestin, luminescence. shares compounds with GPR151 activ. GPR151 PathHunter beta-arrestin cells, 90 min; % of EA-reagent control over plate median. activation, % at 11.2 µM. 6,700 tested, under 10 active. AID 1508609, 2020;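 active means mean percent activation across replicates above the confirmation screen cutoff of 4.91%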
GPR119 ag: GPR119 activators in beta-arrestin cells, counter-screen for GPR151 activator project, cell-based, PathHunter beta-arrestin, luminescence, triplicate; shares compounds with GPR151 activ; 90 min; 0 = compound-well median, 100 = enzyme-acceptor control; activation, % at 11.2 µM; actives 0.3% (n = 6,700);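 active means mean percent activation in the counterscreen above 29.09%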;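 further: counterscreen on off-target GPR119 to flag nonselective hits from the GPR151 activator screen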
Each line names hits and unclear results; the compound was inactive in the other large screens (follow-up assays come after a bar, where shown); ! = not active in a repeat.

CN1CCN(C(c2ccccc2)c2ccc(Cl)cc2)CC1 (stereo not given)	GPR151 activ 6.4! | GPR151 conf act inactive | GPR119 ag inactive
O=C(O)c1cccc(N2C(=O)/C(=C/c3ccc(Cl)cc3)C=C2c2ccccc2)c1	none
O=C(NCc1ccco1)c1cccn2c(=O)c3cc4ccccc4cc3nc12	none
CS(=O)(=O)N(CC(=O)NC1CC1)c1ccc(F)c(Cl)c1	GPR151 activ 5.6 | GPR151 conf act inactive | GPR119 ag inactive
C=CCc1ccccc1OCCCCNCCCOC	none
COc1ccccc1C(=O)CC1(O)C(=O)N(Cc2ccc(Cl)cc2)c2ccccc21 (stereo not given)	none
CN1CCC(N2CCc3ccc(NC(=O)c4ccc(C(F)(F)F)cc4)cc3C2)CC1	none
Cc1ccc(S(=O)(=O)/N=c2\sc(C3=c4ccccc4=NC3=O)c(O)n2C)cc1	GPR151 activ 6.8 | GPR151 conf act inactive | GPR119 ag inactive
CC1CCCC(C)N1CC(O)COc1ccc(N)cc1 (stereo not given)	GPR151 activ 4.9 | GPR151 conf act inactive | GPR119 ag inactive
CN(c1ccccc1)S(=O)(=O)c1ccc(C(=O)OC2CCOC2=O)cc1 (stereo not given)	GPR151 activ 10.9 | GPR151 conf act inactive | GPR119 ag inactive
COc1cc(/C=c2\sc3nc(=O)c(C)nn3c2=O)ccc1OC(C)=O	GPR151 activ 13.7 | GPR151 conf act inactive | GPR119 ag inactive
O=C(N/N=C\c1ccc(Cl)cc1)c1cncc(Br)c1	none
COc1ccc([N+](=O)[O-])cc1NC1CCCCC1C (stereo not given)	GPR151 activ 5.7 | GPR151 conf act inactive | GPR119 ag inactive
CCCCCCNc1ccc([N+](=O)[O-])cc1[N+](=O)[O-]	none
CC(C)C1=NOC(C(=O)N2CCC(CO)(Cc3cccc(C(F)(F)F)c3)CC2)C1 (stereo not given)	GPR151 activ 5.2 | GPR151 conf act inactive | GPR119 ag inactive
Clc1cccc(/C=N/Nc2cc(N3CCOCC3)ncn2)c1	none
O=C(NC1CCCCC1)c1ccc(-n2cccc2)cc1	GPR151 activ 5.8 | GPR151 conf act inactive | GPR119 ag inactive
COc1cc(C=Nc2ccc(F)cc2)ccc1OC(C)=O	none
COc1cc(CN2CCc3nnc(CCc4ccccc4)n3CC2)cc(OC)c1OC	GPR151 activ 7.1 | GPR151 conf act inactive | GPR119 ag inactive
CCOc1ccc2nc(SCCC(=O)Nc3ccc(OC)cc3)sc2c1	none
CN(C)c1cccc(Nc2nc(Nc3ccc4c(c3)OCO4)c3ncn(-c4ccsc4)c3n2)c1	GPR151 activ 5.0 | GPR151 conf act inactive | GPR119 ag inactive
N#Cc1cc2c(N)c(C(=O)Nc3ccccc3)sc2nc1N	none
CN(C)C(=O)NCCn1cnc2c1c(=O)n(C)c(=O)n2C	GPR151 activ 6.2 | GPR151 conf act inactive | GPR119 ag inactive
Cc1ccc(CN2CCNC(=O)C2CC(=O)N2CCN(Cc3csc(C)n3)CC2)o1 (stereo not given)	GPR151 activ 5.1 | GPR151 conf act inactive | GPR119 ag inactive
COC(=O)CN(c1ccc(I)cc1)S(=O)(=O)c1ccccc1	none
CCN1/C(=C/c2ccc3cc(OC)ccc3[n+]2CC)Sc2cc(C)c(C)cc21	GPR151 activ 11, TEAD-YAP inh 67 | GPR151 conf act inactive | GPR119 ag inactive
O=S(=O)(NC1CCCCCCC1)c1ccccc1	none
O=C(NCCO)c1ccn[nH]1	GPR151 activ 6.0 | GPR151 conf act inactive | GPR119 ag inactive
O=C(Nc1ccc(-c2ccc([N+](=O)[O-])cc2)cc1)C1CC1	none
COc1ccc(NC(=O)CN(C)S(=O)(=O)c2ccc(Cl)cc2)cc1Cl	GPR151 activ 10.2 | GPR151 conf act inactive | GPR119 ag inactive
COc1ccc(C(O)CN2C3=NCCCN3c3ccccc32)cc1 (stereo not given)	GPR151 activ 5.1 | GPR151 conf act inactive | GPR119 ag inactive
Cc1ccc(CC(=O)N(CCCn2ccnc2)c2nc3ccccc3s2)c(C)c1	GPR151 activ 6.9 | GPR151 conf act inactive | GPR119 ag inactive
O=C1Nc2ccccc2Oc2cc([N+](=O)[O-])cc(Oc3ccc(Br)cc3)c21	GPR151 activ 11 | GPR151 conf act inactive | GPR119 ag inactive
C/C(=N\NC(N)=O)c1c(O)c2ccccc2oc1=O	GPR151 activ 7.4 | GPR151 conf act inactive | GPR119 ag inactive
O=C1C(=O)N(c2nc3ccccc3s2)C(c2ccccc2)/C1=C(\O)c1ccccc1 (stereo not given)	GPR151 activ 4.9 | GPR151 conf act inactive | GPR119 ag inactive
COc1ccccc1N(CC(=O)N(C)C)S(C)(=O)=O	GPR151 activ 6.1 | GPR151 conf act inactive | GPR119 ag inactive
CC1=C(C(=O)OCCOC(C)C)C(c2ccc(Br)cc2)NC(=O)N1 (stereo not given)	none
CCc1ccc(-n2cnc3cc(C(=O)O)ccc32)cc1	none
CC(=O)Oc1cc(-c2nc3ccc(Br)cc3c(=O)o2)cc(-c2nc3ccc(Br)cc3c(=O)o2)c1	none
CC1CCN(c2cc(NCCO)c3c4c(onc24)-c2ccccc2C3=O)CC1	none
CC(C)CN1C[C@@H](NCc2ccccc2)C[C@H]1C(=O)NCCc1ccccc1F	none
CC(=O)OC12CC3C(C1C(C)=NN2C(=O)C(=O)N1N=C(C)C2C4C(CC21OC(C)=O)C4(C)C)C3(C)C (stereo not given)	GPR151 activ 7.8 | GPR151 conf act inactive | GPR119 ag inactive
CCOc1ccc(-n2c(C)nc3cc(C(=O)NCc4ccc(C)cc4)ccc32)cc1	GPR151 activ 5.3 | GPR151 conf act inactive | GPR119 ag inactive
CCOc1ccccc1CN1CCN(S(=O)(=O)c2ccccc2[N+](=O)[O-])CC1	GPR151 activ 5.7 | GPR151 conf act inactive | GPR119 ag inactive
CC(=O)Nc1nc(-c2cc(C)ccc2C)c(C)s1	none
O=C(/C=C/c1ccc(F)cc1)N1CCN(Cc2ccccc2)CC1	none
O=C(NC(NC(=O)c1ccccc1F)c1ccc2c(c1)OCO2)c1ccccc1F	GPR151 activ 11 | GPR151 conf act inactive | GPR119 ag inactive
Cc1cc(NC(=O)c2cccc(S(=O)(=O)N3CCCC3)c2)c2cc(Br)ccc2n1	none
Cc1c(C(=O)Nc2cccc(Cl)c2)nnn1-c1ccccc1F	none
COc1ccc(-c2noc(NCc3ccccc3Cl)n2)cc1	none
COC(=O)c1c(NC(=O)C2CC2)sc2c1CCN(C(C)=O)C2	none
COc1ccc(N2C(=O)CC(N(CCc3ccc(OC)c(OC)c3)C(=O)c3ccccc3)C2=O)cc1 (stereo not given)	GPR151 activ 5.2 | GPR151 conf act inactive | GPR119 ag inactive
